Compound activity as filed in PubChem.
FUS yeast rescue = FUS proteinopathy suppression in yeast. S. cerevisiae FUS-expressing, growth rescue, OD600, 24 h. Potency, µM (doses to about 76.6 µM), actives largely listed as activators. hit rate 0.24% among 390,000. AID 1347120;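 further: plate controls were DMSO vehicle for no effect and reference control for full effect; nearly all actives have a fitted effect of over 55% in size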
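Galactose (2%) drives FUS expression in yeast precultured in raffinose; seeding density OD 0.005. Test compounds incubated 24hr at 30C and 99% humidity before absorbance at 600 nm was measured.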
PINK1 modulator = changes PINK1 expression | PINK1 immunofluorescence, high-content cytometry, 24 h | hit rate 0.2% among 410,000 | Potency, µM (titrated, usually from 76.6 µM), without a hit: at the highest dose activation (PINK1 increase), most hits filed as activators | AID 624263; active means well fitted activation curve with a large enough effect; inconclusive means small, poorly fitted or top-dose-only effect; cell line not stated here; further: % of control where 0% means no effect; nearly all actives have a fitted effect of over 65% in size
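Stable cell line treated 24 h with compounds at 5 concentrations (CCCP controls), then fixed and immunostained for PINK1 plus nuclear and cell stains; PINK1 immunofluorescence quantified by laser-scanning microplate cytometry.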
Vif-APOBEC3F blk = blocks the Vif interaction with APOBEC3F; HeLa A3F-eYFP + Vif (tagged APOBEC3F with the HIV-1 protein that degrades it), YFP fluorescence increase; hit rate 0.2% among 390,000; Potency, µM (top dose mostly 46.1 µM), without a hit: at the top dose activity, negative = active; AID 602313; further: % of control where 0% means no effect; nearly all actives have a fitted effect of over 65% in size
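Fluorescence increase (Ex 488/Em 500-530) after overnight compound treatment at 37 deg C flags inhibition of Vif-driven A3F-eYFP loss in stable HeLa A3F-eYFP/Vif cells seeded overnight beforehand.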
Abeta rescue = compounds reversing amyloid beta toxicity in yeast. yeast expressing A-beta42, growth rescue, OD600, 48 h; response scale: 0% DMSO, 100% iron-clioquinol control. Potency, µM (titrated, usually from 46.1 µM), hits mostly activators. hit rate 0.063% among 410,000. AID 1347071; further: nearly all actives have a fitted effect of over 55% in size
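Yeast A-beta toxicity model in growth medium with pinned compounds, 48 h at 30 C; growth read as absorbance at 600 nm. Normalized to FeCl3/clioquinol equimolar mix (positive) and DMSO (negative).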
Vif-APOBEC3G blk = inhibitors of Vif-APOBEC3G interaction; hit rate 0.076% among 410,000; Q9HC16; AID 602310; HeLa A3G-eYFP + Vif (tagged APOBEC3G with the HIV-1 protein that degrades it), YFP fluorescence, overnight; Potency, µM (series often up to 46.1 µM), without a hit: at the top dose activity, negative = active, actives largely listed as inhibitors; further: on the % scale 0 is the no-effect control and ±100 the full control effect; nearly all actives have a fitted effect of over 60% in size
Target sequence (Q9HC16 whole entry, looked up): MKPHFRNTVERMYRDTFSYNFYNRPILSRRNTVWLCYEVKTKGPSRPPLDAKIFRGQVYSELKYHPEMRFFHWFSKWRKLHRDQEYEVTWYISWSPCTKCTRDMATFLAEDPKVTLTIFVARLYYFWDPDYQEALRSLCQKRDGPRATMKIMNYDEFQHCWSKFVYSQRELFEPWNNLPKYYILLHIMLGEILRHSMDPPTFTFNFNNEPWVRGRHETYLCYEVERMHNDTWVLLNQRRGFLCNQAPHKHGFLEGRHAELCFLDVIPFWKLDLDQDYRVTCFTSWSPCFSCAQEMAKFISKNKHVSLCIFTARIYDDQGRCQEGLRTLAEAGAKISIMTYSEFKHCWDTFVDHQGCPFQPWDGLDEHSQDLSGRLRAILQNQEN
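Read-out is eYFP fluorescence (Ex 488/Em 500-530) from Vif-expressing HeLa A3G-eYFP cells; more signal means A3G escaped Vif-mediated degradation. Cells plated overnight, compound pinned in, incubated overnight at 37 deg C.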
GRP78 ERSR act = induces the endoplasmic reticulum stress response in human glioma cells; U87-MG GRP78 promoter luciferase reporter, 16 h; AID 602332; hit rate 0.02% among 420,000; Potency, µM, without a hit: at the highest dose activation, hits mostly activators; further: series mostly up to about 76 µM; % of control where 0% means no effect; nearly all actives have a fitted effect of over 35% in size
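Stably transfected U87-MG human glioma cells carrying a GRP78-based luminescent sensor were seeded at 1000 cells/well, pin-dosed with compounds and incubated 16 h. Luciferase reagent was then added, and end-point luminescence was read after 10 min at room temperature.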
The depositor's hits bear a star; i = inactive; ? = inconclusive; / = no result shown; [ ] = dose if it differs, or a comment. Sampled rows, rich in hits. Any-hit rate of the full collection: about 0.69%. Unless noted, the call rests on the fitted dose curve; in most records, active means well fitted curve in the direction sought with a large enough effect; inconclusive means small, poorly fitted or top-dose-only effect, or another doubt; inactive means no such curve, though single readings can be large; an effect the other way counts as inactive or inconclusive. Potency means the concentration at half of the fitted maximal effect.

SMILES	FUS yeast rescue	PINK1 modulator	Vif-APOBEC3F blk	Abeta rescue	Vif-APOBEC3G blk	GRP78 ERSR act
Cc1cc(C)c(NC(=O)Cn2c(=O)n(Cc3ccc(C(=O)NCc4ccco4)cc3)c(=O)c3sccc32)c(C)c1	i	0.5%	?	i	8.91µM*	-8.9%
CCC(=O)NC(=S)Nc1cccc(Cl)c1N1CCCC1	i	7.3%	10µM*	i	0.7%	-3.6%
Cc1cnc(-n2ncc(C(=O)N[C@H]3CCCCNC3=O)c2C2CC2)nc1-c1cccs1	/	1.0%	/	/	/	-6.3%
COc1cc2nc(N(C)C)c(CNC3CCOC(C)(C)C3)cc2c(OC)c1OC (stereo not given)	/	-0.3%	/	/	/	-2.3%
Cc1ccc(/C=N/NC(=O)c2cc(-c3ccncc3)nc3ccccc23)o1	i	3.7%	-10.3%	i	?	2.1%
COc1ccc([C@@H]2[C@@H]3C(=O)N(C(C)(C)C)C(=O)[C@@H]3[C@]3(Cc4ccccc4)C(=O)N(c4cccc(Cl)c4)C(=O)N23)cc1	28.2µM*	-0.3%	-11.9%	i	-6.8%	-1.8%
O=C(CSc1nc2scc(-c3ccco3)c2c(=O)n1-c1ccccc1)N1CCOCC1	i	0.0%	-4.9%	i	-3.5%	-1.6%
Nc1c(C(=O)Nc2cccc(Cl)c2Cl)sc2nc(-c3cccnc3)ccc12	/	11.9%	?	i	-10.4%	-4.0%
COc1ccc(-c2cc(C(=O)Nc3ccc(S(=O)(=O)Nc4ncccn4)cc3)c3ccccc3n2)cc1	i	0.1%	2.1%	i	-12.3%	6.0%
Cc1cc(C)nc(Nc2nc(C(N)Cc3ccccc3)cs2)n1 (stereo not given)	i	11.4%	/	?	4.47µM*	0.3%
O=C(NCc1cccc(Br)c1)c1cc(-c2ccccc2)nn1CC1CC(c2cccc([N+](=O)[O-])c2)=NO1 (stereo not given)	31.6µM*	5.3%	-4.0%	i	-4.1%	-5.0%
CN1CC=C2C(C#N)=C(N)C(C#N)(C#N)C(c3ccsc3)C2C1 (stereo not given)	i	10µM*	-10.1%	i	-8.9%	-6.7%
Cc1c(Cl)cccc1NS(=O)(=O)c1ccc(NS(=O)(=O)c2ccc3c(c2)OCCO3)cc1	22.4µM*	0.5%	1.2%	i	-8.5%	-0.2%
Cn1c2ccccc2c2ccc3c(c21)C(=O)C=CC3=O	/	-2.9%	11.2µM*	i	-5.9%	-2.5%
C[C@H](NC(=O)[C@@H]1CSC2c3ccccc3C(=O)N21)C(=O)NC1CCCCC1 (stereo not given in full)	i	-1.1%	0.2%	i	-3.4%	-1.8%
O=C(Nc1ccc(N2CCN(C(=O)c3ccccc3)CC2)cc1)c1cc([N+](=O)[O-])ccc1N1CCOCC1	35.5µM*	-0.3%	2.0%	i	0.6%	-2.1%
COc1ccc(N2CCN(C(CNC(=O)C(=O)NCCC3=CCCCC3)c3ccco3)CC2)cc1 (stereo not given)	/	-0.6%	-20.9%	i	2.5%	-2.0%
N#C/C(=N\Nc1cccc(Cl)c1)C(=O)c1ccccc1	i	25.1µM*	-0.7%	i	-15.1%	-2.7%
COc1ccc(-n2c(SC3CCOC3=O)nc3ccccc3c2=O)cc1OC (stereo not given)	i	10µM*	-2.0%	i	2.0%	-0.8%
Cc1cccc(C(=O)NCc2nc(-c3cccc(NC(=O)C4CCCN(C)C4)c3)oc2C)n1 (stereo not given)	/	-1.0%	/	/	/	-2.4%
O=C(NN=Cc1c(O)ccc2ccccc12)c1ccc2c(c1)OCO2	i	?	7.94µM*	i	?	-0.9%
CN(C)S(=O)(=O)c1ccc(N2CCCC2)c(C(=O)N2CCN(S(=O)(=O)c3ccc(F)c(F)c3)CC2)c1	28.2µM*	-0.9%	1.2%	i	?	-4.2%
CCC1CN(CCC(=O)N2CCCN(C(=O)c3ccco3)CC2)Cc2cc(OC)ccc2O1 (stereo not given)	/	0.4%	/	/	/	-2.4%
O=C(Nc1nnc(-c2ccccc2)o1)c1ccc(Cl)cc1	/	-1.3%	-8.5%	?	-6.2%	0.8%
Cc1ccc(NC(=O)c2sc3nc(-c4ccncc4)ccc3c2N)cc1	i	31.6µM*	?	i	?	0.6%
SMILES	FUS yeast rescue	PINK1 modulator	Vif-APOBEC3F blk	Abeta rescue	Vif-APOBEC3G blk	GRP78 ERSR act
Cc1cnc2c3c(cc(Cl)c2c1)-c1ccccc1S(=O)(=O)N3	/	11.6%	/	/	?	-9.7%
NNC(=S)Nc1c(F)cc(F)cc1Br	i	2.3%	11.2µM*	i	-0.1%	-0.3%
Cc1ccc(NC(=O)Cn2c(=O)n(-c3ccccc3)c(=O)c3ccc(C(=O)NCc4ccc5c(c4)OCO5)cc32)cc1	i	-2.6%	-2.7%	i	-11.0%	-6.7%
CCn1c(-c2cccc(OC)c2)nc2cc(NC(C)=O)cc(C(=O)N3CCC[C@H]3C(=O)OC)c21	/	1.3%	/	/	/	1.4%
CCCCn1c(-c2csc3ccccc23)n[nH]c1=S	/	1.4%	-15.9%	i	-3.4%	-4.6%
O=C1[C@H](Cc2ccccc2)NC/C=C\C[C@H](c2ccc(Cl)cc2)N1Cc1ccc(Cl)cc1	/	/	/	/	-12.8%	-2.3%
O=C(CSc1ncccn1)NCC1Cc2cccc(-c3ncccn3)c2O1 (stereo not given)	/	0.9%	/	/	/	-2.0%
CCc1ccc(C2C(C#N)=C(N)SC(N)=C2C#N)s1	i	5.4%	22.4µM*	?	?	1.3%
CCn1c2ccc(OC)cc2c2nc3ccccc3nc21	i	-1.6%	/	i	-18.5%	-5.9%
COc1cc(/C=C(/C#N)c2nc3ccccc3[nH]2)ccc1OCC(=O)Nc1ccccc1C(C)C	i	?	10µM*	i	-14.1%	10.6%
CCC(CC)=NNc1cccc([N+](=O)[O-])c1	/	0.3%	-1.4%	i	-2.5%	0.6%
O=C(O)c1ccc(COc2ccc3ccccc3c2/C=C2/NC(=O)N(c3ccccc3)C2=O)cc1	35.5µM*	0.5%[38.3 µM]	-0.5%	i	2.3%	0.3%
COc1ccc(N2C(=O)N3[C@H](c4ccc(Br)cc4)[C@@H]4C(=O)N(C(C)(C)C)C(=O)[C@@H]4[C@]3(Cc3ccccc3)C2=O)cc1	12.6µM*	2.3%	7.7%	i	-0.8%	-1.4%
CC(=O)c1ccc(NC(=O)Nc2ccc3snnc3c2)cc1	i	?	-4.7%	i	-4.6%	-2.3%
Cc1cnc(-n2ncc(C(=O)NCCc3cccnc3)c2C)nc1-c1cccs1	/	1.5%	/	/	/	-3.3%
Cc1cccc(C(=O)NNC2=C(C(=O)C(F)(F)F)CCC2)c1O	i	15.8µM*	/	i	-0.2%	-8.4%
COC(=O)Cn1c2ccc(Cl)cc2c2nc(C)sc21	i	0.1%	12.7%	i	-3.7%	-3.7%
Cc1ccc(NS(=O)(=O)c2ccc3[nH]c4c(c3c2)CCCCCC4)cc1Cl	22.4µM*	-2.2%	0.3%	i	1.0%	-11.5%
Cc1ccc(N/C=C/c2onc(C)c2[N+](=O)[O-])cc1	i	6.2%	9.0%	i	-1.1%	3.7%
Cc1nc(C)c(C(=O)Nc2ccc(Oc3ccccc3)cc2)o1	i	5.62µM*	-5.2%	i	3.3%	0.9%
